PubChem BioAssay
Unmarked numbers belong to inactive results. For some assays here: Entries with a potency or affinity are not part of this list. Active and inactive are the calls of the source. Unless noted, the rule behind the calls is not given here.

Columns and labels:
[1] = antimalarial activity against Dd2 strain (AID 2302;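 active = growth inhibition above 50% at the single 2 µM test dose, taken to imply half-maximal potency below 2 µM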;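 note: 0% = DMSO untreated growth and 100% = chloroquine plus artemisinin killed control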); settings: P. falciparum Dd2 in RBCs, LDH growth readout, 72 h; at 2 µM; active compounds read high
[2] = HepG2 cytotoxicity, primary screen, cytotoxicity control for P. falciparum antimalarial project, cell-based, ATP luminescence (AID 2303;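 active = inhibition above 50%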;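 note: 0% = DMSO wells and 100% = digitonin-killed cells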); settings: HepG2 viability, 24-48 h, at 10 µM, active compounds read high
[3] = molecular target: L-lactate dehydrogenase (Plasmodium falciparum (isolate CDC / Honduras)) (UniProt Q27743); test: PfLDH activity inhibition – cell lysate, 3D7 strain, counter-screen for P. falciparum growth inhibition project (AID 2304);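 note: 0% = vehicle and 100% = reference inhibitor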; settings: P. falciparum 3D7 crude extract, LDH APAD/NBT absorbance; at 2 µM; active compounds read high
[4] = inhibition of 3D7 malaria parasite growth – strain 3D7 (AID 2306);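 note: 0% = DMSO wells and 100% = chloroquine plus artemisinin control wells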; settings: P. falciparum 3D7 erythrocytic growth, LDH absorbance, 72 h; at 2 µM; active compounds read high
[5] = molecular target: Calcium-dependent protein kinase 1 (Plasmodium falciparum (isolate 3D7)) (UniProt P62344); test: PfCDPK1 kinase inhibitors, biochemical, TCAMS library (AID 1159585; cut-off not given, nearly all actives have IC50 up to about 0.98 µM;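 note: inhibitors leave more ATP so luminescence rises with inhibition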); settings: recombinant PfCDPK1, Kinase-Glo ATP depletion luminescence
[6] = molecular target: Plasmodium falciparum protein kinase 6 (PK6, PF3D7_1337100) (UniProt Q8IDW1); test: PfPK6 kinase inhibitors, biochemical, TCAMS library (AID 1159586); settings: recombinant PfPK6, Kinase-Glo ATP depletion luminescence
[7] = molecular target: Protein kinase 7 (PK7), Plasmodium falciparum 3D7 (PF3D7_0213400) (UniProt Q7YTF7); test: inhibition of Plasmodium PK7 catalytic activity – biochemical, TCAMS antimalarial set, Kinase-Glo luminescence (AID 1159587); settings: recombinant PfPK7, Kinase-Glo ATP depletion luminescence
[8] = molecular target: Calcium-dependent protein kinase 4 (Plasmodium falciparum (isolate 3D7)) (UniProt Q8IBS5); test: PfCDPK4 kinase inhibitors, biochemical, TCAMS library (AID 1159588; cut-off not given, nearly all actives have IC50 up to about 0.91 µM); settings: recombinant PfCDPK4, Kinase-Glo ATP depletion luminescence
Chain of Calcium-dependent protein kinase 4 (Plasmodium falciparum (isolate 3D7)) (Q8IBS5 whole entry, looked up): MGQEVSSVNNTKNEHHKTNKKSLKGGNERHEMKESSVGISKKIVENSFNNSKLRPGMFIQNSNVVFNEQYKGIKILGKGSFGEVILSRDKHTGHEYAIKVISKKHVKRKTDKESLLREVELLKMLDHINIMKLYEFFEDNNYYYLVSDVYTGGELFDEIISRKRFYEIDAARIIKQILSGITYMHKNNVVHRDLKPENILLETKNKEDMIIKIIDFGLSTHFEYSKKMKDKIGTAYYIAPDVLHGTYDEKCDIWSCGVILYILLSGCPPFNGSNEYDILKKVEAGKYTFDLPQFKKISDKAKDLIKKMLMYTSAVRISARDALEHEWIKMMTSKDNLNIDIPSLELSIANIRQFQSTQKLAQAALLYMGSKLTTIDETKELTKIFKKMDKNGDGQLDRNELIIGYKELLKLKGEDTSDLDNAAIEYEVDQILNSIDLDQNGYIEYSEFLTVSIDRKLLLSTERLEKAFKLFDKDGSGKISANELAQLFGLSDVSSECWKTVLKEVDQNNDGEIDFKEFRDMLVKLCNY

Chain of L-lactate dehydrogenase (Plasmodium falciparum (isolate CDC / Honduras)) (Q27743 whole entry, looked up): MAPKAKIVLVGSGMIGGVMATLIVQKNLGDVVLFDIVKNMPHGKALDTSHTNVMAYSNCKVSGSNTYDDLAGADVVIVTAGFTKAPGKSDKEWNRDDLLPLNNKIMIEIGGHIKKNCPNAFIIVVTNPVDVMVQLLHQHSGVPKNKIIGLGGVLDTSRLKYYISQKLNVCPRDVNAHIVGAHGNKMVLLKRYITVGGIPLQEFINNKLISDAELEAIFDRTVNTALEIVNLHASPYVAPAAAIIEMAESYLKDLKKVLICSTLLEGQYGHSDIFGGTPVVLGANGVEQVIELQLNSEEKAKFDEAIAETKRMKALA
Chain of Plasmodium falciparum protein kinase 6 (PK6, PF3D7_1337100) (Q8IDW1 1-305): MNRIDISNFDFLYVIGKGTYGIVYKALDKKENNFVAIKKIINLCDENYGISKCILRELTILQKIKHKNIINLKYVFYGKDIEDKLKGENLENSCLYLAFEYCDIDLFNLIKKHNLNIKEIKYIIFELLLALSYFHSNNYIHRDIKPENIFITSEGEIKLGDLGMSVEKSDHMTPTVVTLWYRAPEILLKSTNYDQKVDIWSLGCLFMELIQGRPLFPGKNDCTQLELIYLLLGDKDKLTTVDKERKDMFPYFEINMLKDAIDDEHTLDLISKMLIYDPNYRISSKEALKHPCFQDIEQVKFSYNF
Chain of Protein kinase 7 (PK7), Plasmodium falciparum 3D7 (PF3D7_0213400) (Q7YTF7 1-343): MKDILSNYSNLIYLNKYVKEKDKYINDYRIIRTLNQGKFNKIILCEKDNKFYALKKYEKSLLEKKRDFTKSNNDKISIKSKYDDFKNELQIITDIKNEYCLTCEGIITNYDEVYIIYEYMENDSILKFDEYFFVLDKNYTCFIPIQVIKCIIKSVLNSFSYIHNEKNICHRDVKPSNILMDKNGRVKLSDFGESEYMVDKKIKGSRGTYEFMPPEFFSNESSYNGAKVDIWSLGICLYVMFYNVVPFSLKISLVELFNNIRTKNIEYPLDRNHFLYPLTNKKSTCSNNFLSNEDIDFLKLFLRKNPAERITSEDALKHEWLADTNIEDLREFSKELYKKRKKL
Chain of Calcium-dependent protein kinase 1 (Plasmodium falciparum (isolate 3D7)) (P62344 whole entry, looked up): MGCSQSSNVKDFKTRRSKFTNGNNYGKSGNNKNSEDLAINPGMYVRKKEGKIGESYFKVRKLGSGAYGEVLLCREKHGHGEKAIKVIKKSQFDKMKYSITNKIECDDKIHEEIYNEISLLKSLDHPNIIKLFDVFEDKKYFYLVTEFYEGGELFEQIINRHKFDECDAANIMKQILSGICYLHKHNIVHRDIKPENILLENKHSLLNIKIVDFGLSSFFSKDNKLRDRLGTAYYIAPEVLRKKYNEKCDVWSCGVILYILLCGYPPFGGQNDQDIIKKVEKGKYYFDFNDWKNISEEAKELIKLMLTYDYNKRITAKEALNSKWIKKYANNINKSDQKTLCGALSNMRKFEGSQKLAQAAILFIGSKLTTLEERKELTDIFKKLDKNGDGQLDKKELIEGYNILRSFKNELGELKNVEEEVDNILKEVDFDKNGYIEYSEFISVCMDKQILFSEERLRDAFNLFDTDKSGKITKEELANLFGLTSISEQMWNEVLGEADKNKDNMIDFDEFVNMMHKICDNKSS

Structure (SMILES)	growth inhibition [1]	inhibition [2]	inhibition [3]	growth inhibition [4]	outcome [5]	outcome [6]	outcome [7]	outcome [8]
CCNC(=O)c1ccc(-n2nc(C)cc2-c2ccccc2)cc1	54% (active)	11%	2%	89% (active)	inactive	inactive	inactive	inactive
CCCCOc1ccc(-n2c(Nc3ccccc3)nc3cc(S(N)(=O)=O)ccc32)cc1	72% (active)	0%	-6%	90% (active)	inactive	inactive	inactive	inactive
O=C(Nc1cccnc1)c1ccc(-c2cc3ccncc3cc2OC2CCNCC2)s1	12%	-5%	1%	97% (active)	inactive	inactive	inactive	inactive
CN(C)Cc1cccc(-c2cnc(N)c(-c3nc4ccc(S(C)(=O)=O)cc4[nH]3)c2)c1	61% (active)	27%	-2%	100% (active)	inactive	inactive	inactive	inactive
CC1CCCN1Cc1ccc(-c2ccc3c(=O)cc(CCc4cccc(F)c4F)n(CC(=O)N(C)Cc4ccc(-c5ccc(C(F)(F)F)cc5)cc4)c3n2)cc1 (stereo not given)	91% (active)	0%	3%	102% (active)	inactive	inactive	inactive	inactive
Cc1ccc(C2CCN(CCCCNC(=O)c3ccc(-c4ccc(C#N)cc4)cc3)CC2)c(O)c1	90% (active)	45%	-3%	100% (active)	inactive	inactive	inactive	inactive
O=C(c1cc(-c2ccco2)[nH]n1)N1CCN(S(=O)(=O)c2ccc(Cl)cc2)CC1	95% (active)	-5%	2%	96% (active)	inactive	inactive	inactive	inactive
Cc1cc(NCCC(=O)NCc2cccc(F)c2)nc(NCCc2ccc(F)cc2)n1	2%	0%	-1%	89% (active)	inactive	inactive	inactive	inactive
N#Cc1ccc(NC(=NC2CCN(Cc3ccccc3)CC2)Nc2ccccc2Cl)c(O)c1	97% (active)	31%	0%	101% (active)	inactive	inactive	inactive	inactive
c1ccc(Oc2ccc(Nc3ccnc4cc(-c5ccc(CN6CCCCC6)o5)ccc34)cc2)nc1	100% (active)	18%	-4%	101% (active)	inactive	inactive	inactive	inactive
CCNc1cc(C(=O)N[C@@H](Cc2ccccc2)[C@H](O)CNCc2cc(OC)cc(OC)c2)cc(N2CCCC2=O)c1	75% (active)	-7%	2%	100% (active)	inactive	inactive	inactive	inactive
Cc1cccc2[nH]c(-c3ccc(-c4cccc(CNCc5ccccc5)c4)s3)nc12	50% (active)	3%	-3%	99% (active)	inactive	inactive	inactive	inactive
CCCCCCCC1CCN(C[C@H](O)c2ccnc3ccc(OC)cc23)CC1	81% (active)	23%	3%	94% (active)	inactive	inactive	inactive	inactive
CCCC(C)N(Cc1ccc(C(C)(C)C)cc1)C(=O)c1ccc(OC)cc1 (stereo not given)	98% (active)	7%	-2%	100% (active)	inactive	inactive	inactive	inactive
O=C(N[C@@H](Cc1ccccc1)[C@H](O)CNC1CCCc2ccccc21)c1cc(C2CCCC2)cc(N2CCCC2=O)c1 (stereo not given in full)	99% (active)	31%	-7%	97% (active)	inactive	inactive	inactive	inactive
CCc1[nH]nc(C(=O)NC2CCN(CC3(c4ccc(OC)cc4)CCCCC3)CC2)c1C	90% (active)	2%	-1%	90% (active)	inactive	inactive	inactive	inactive
COC(=O)/C=C/c1ccc(CCC(C)NCC(O)c2cccc(Cl)c2)cc1 (stereo not given)	77% (active)	5%	4%	94% (active)	inactive	inactive	inactive	inactive
O=C(Nc1cccc(F)c1)N1CCC(NS(=O)(=O)c2ccc(Br)cc2)CC1	23%	4%	-1%	93% (active)	inactive	inactive	inactive	inactive
O=C(NCCc1ccc(F)cc1)c1ccc(N2CCN(c3ccncc3)CC2)nc1	3%	1%	-4%	88% (active)	inactive	inactive	inactive	inactive
C=C[C@]1(C)C[C@@H](OC(=O)c2cncn(COC)c2=O)[C@]2(C)[C@H](C)CC[C@]3(CCC(=O)[C@H]32)[C@@H](C)[C@@H]1O	7%	-1%	-1%	96% (active)	inactive	inactive	inactive	inactive

Structure (SMILES)	growth inhibition [1]	inhibition [2]	inhibition [3]	growth inhibition [4]	outcome [5]	outcome [6]	outcome [7]	outcome [8]
O=C(NCCCCCN1CCC(c2c[nH]c3ccccc23)CC1)Nc1ccc(Cl)c(Cl)c1	-4%	42%	6%	92% (active)	inactive	inactive	inactive	inactive
CC1(C)CCNc2cc(NC(=O)c3ccc(-c4ncccc4C(F)(F)F)cc3)ccc21	86% (active)	7%	-3%	97% (active)	inactive	inactive	inactive	inactive
COc1ccc(NC(=O)Nc2cccc(-c3cccc(-c4nc5c(C)cccc5[nH]4)c3)c2)cc1	43%	-1%	2%	101% (active)	inactive	inactive	inactive	inactive
O=C(NC(=S)Nc1cc(C(F)(F)F)cc(C(F)(F)F)c1)c1ccc(Cl)cc1	99% (active)	31%	0%	96% (active)	inactive	inactive	inactive	inactive
CCC(CC)(Cc1ccccc1)NC(=O)[C@H](CC1CCCCC1)Nc1ccc(C#N)c2ccccc12	76% (active)	4%	-5%	95% (active)	inactive	inactive	inactive	inactive
CN1CCN(CC(=O)Nc2ccc(-c3ccc(-c4nc5ccccc5[nH]4)s3)cc2)CC1	49%	12%	-1%	101% (active)	inactive	inactive	inactive	inactive
CC1(C)N=C(N)N=C(N)N1OCCCCOc1ccc(Cl)cc1C1CCCCC1	97% (active)	56% (active)	2%	93% (active)	inactive	inactive	inactive	inactive
COc1ccc(CN2CCCN(Cc3cccc(C(=O)Nc4ccc(C)c(F)c4)c3)CC2)cc1	10%	49%	-3%	83% (active)	inactive	inactive	inactive	inactive
NC(=S)Cc1ccc2c(c1)OCO2	-3%	43%	-2%	96% (active)	inactive	inactive	inactive	inactive
COc1cc2nc(N3CCC(CNC(=O)c4ccc(-c5ccc(C(F)(F)F)cc5)cc4)CC3)nc(N)c2cc1OC	100% (active)	94% (active)	3%	100% (active)	inactive	inactive	inactive	inactive
C=C(NC(=O)C1CCCCC1)C(=O)OC	3%	15%	-4%	93% (active)	inactive	inactive	inactive	inactive
CCOc1ccc(C(=O)Nc2nonc2-c2ccc(OC)c(OC)c2)cc1	42%	7%	5%	95% (active)	inactive	inactive	inactive	inactive
O=C(Nc1cccc(-c2nn3ccccc3c2-c2ccnc(Nc3ccccc3)n2)c1)c1c(F)cccc1F	98% (active)	69% (active)	-6%	98% (active)	inactive	inactive	inactive	inactive
c1ccc(CN2CCC(NCc3cccc(-c4cncc5ccccc45)c3)CC2)cc1	11%	29%	3%	92% (active)	inactive	inactive	inactive	inactive
Cc1cccc(S(=O)(=O)Nc2cccc(CCN3CCC(N4CCCCC4)CC3)c2)c1	13%	15%	-2%	87% (active)	inactive	inactive	inactive	inactive
NC(=O)c1cccc(C(=O)Nc2cccc(-c3cccc(-c4nc5ccc(F)cc5[nH]4)c3)c2)c1	73% (active)	47%	1%	100% (active)	inactive	inactive	inactive	inactive
CCc1cn2c3c(cc(C(=O)N[C@@H](Cc4ccccc4)[C@H](O)CNC4CCOCC4)cc13)N(CC(F)(F)F)S(=O)(=O)CC2	98% (active)	4%	-2%	98% (active)	inactive	inactive	inactive	inactive
COC[C@H]1CCCN1Cc1ccc(-c2ccc(-c3nc4ccccc4[nH]3)s2)cc1	58% (active)	18%	-2%	95% (active)	inactive	inactive	inactive	inactive
CC(=O)c1cccc(NC(=O)NC2CCN(c3ccnc(Nc4ccc(F)cc4)n3)C2)c1 (stereo not given)	94% (active)	10%	-2%	99% (active)	inactive	inactive	inactive	inactive
Cc1cccc2[nH]c(-c3cccc(-c4ccc(NC(=O)C(C)C(=O)NC(C)C)cc4)c3)nc12 (stereo not given)	26%	13%	-3%	85% (active)	inactive	inactive	inactive	inactive
